For 40 compounds, growth results are on record in PubChem BioAssay (NCI).

The panel holds about 83,000 compounds, 20% with a hit somewhere; the sample as a whole holds those more often.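 Values shown are percent growth following 48 h exposure of cells in 96-well plates to a single concentration of compound; below 10 was considered active.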 Calls of active or inactive are those of the source.

The test system of this test is UO-31 renal. Nature of the test: NCI-60 one-dose screen, 48 h (100 = growth as untreated, 0 = no growth, -100 = all killed). The following applies: 10 µM unless noted. The protocol: Growth inhibition of the UO-31 human tumor cell line is measured as a screen for anti-cancer activity. Cells are grown in 96 well plates and exposed to the test compound for 48 hours. Compounds are tested at a single concentration, which is 10^-5 M for most compounds. The reported endpoint is percent growth (GI% or GIPRCNT), where numbers from 0 - 100% represent growth inhibition, and numbers from -100% - 0 represent cell death. For example, a value of 40 represents 60% growth inhibition. A value of 0 means no net growth occurred over the course of the experiment. A value of -40 indicates 40% of cells at the beginning of the experiment died by the end of the experiment. A value of -100 means all cells are dead at the end of the experiment.
NCI-60 Human Tumor Cell Lines Screen was performed using the standard one-dose NCI protocol, which is described in more detail at https://dtp.cancer.gov/discovery_development/nci-60/default.htm.
Compounds with GIPRCNT values below 10 were considered active. Activity score was based on GIPRCNT using the following formula: […]
Score is 0 for GIPRCNT values of 100 or above, 50 for GIPRCNT values of 0, and 100 for GIPRCNT values of -100.
Regarding `C=CCn1c(C)nc2cc(Nc3nc(N4CCCC4)nc4ccccc34)ccc21`, the growth is 68.1% (inactive). The same measure for `CCCCc1ccc(Nc2ccc(Nc3ccc(CCCC)cc3S(=O)(=O)O)c3c2C(=O)c2ccccc2C3=O)c(S(=O)(=O)O)c1`: 66.5% (inactive); for `COc1cc2c(cc1-c1c(C)noc1C)ncc1nc(C3CCC(F)(F)CC3)n(C3CCC(OC(F)F)CC3)c12` (stereo not given): 18.2% (inactive). With `O=C(/C=C/c1c(Cl)nc2sccn12)c1nccs1` the figure was 81.8% (inactive).

In the case of `C=CCOC1=CC(=O)c2ccccc2C1=O`, the growth was 74.2% (inactive). Turning to `COc1ccc(C(=NN=C(N)N)c2ccc(OC)cc2)cc1`, the growth was 62.4% (inactive). With `CN1CCN(CCCOc2ccc3nc(Nc4ccc(F)c(F)c4)ccc3c2)CC1`, the growth is 47.4% (inactive). Consider `Cc1ccc(S(=O)(=O)Oc2cc(OS(=O)(=O)c3ccc(C)cc3)cc(OS(=O)(=O)c3ccc(C)cc3)c2)cc1`, for which the growth is 71.8% (inactive). With `c1ccc(Nc2nc(-c3ccccn3)cs2)nc1` the figure was 0.382% (active); with `O=C1/C(=C\c2c[nH]c3ccccc23)c2ccccc2N1c1c(Cl)cccc1Cl`, 20.7% (inactive). Turning to `Cc1cc(NCCCCNc2ccnc3cc(Cl)ccc23)nc(Nc2ccc(C(=O)N3CCCC3)cc2)n1`, the growth is 75.4% (inactive).

Consider `Cn1cc(-c2csc(-c3ccccc3)n2)c2cccnc21`, for which the growth was -28.7% [100 µM] (active).

Take `COc1ccc(C2c3ccc4ccccc4c3Oc3nc(C)[nH]c(=O)c32)cc1` (stereo not given): the growth is -97.5% (active). As for `COc1ccc(-c2nc3c(N)c(CO)c(C)nc3o2)cc1`, the growth is 88.7% (inactive). The same measure for `CCN(CCNc1ccc(C)c2sc3ccccc3c(=O)c12)CC(C)(C)O`: 70.2% (inactive). For `CC1(c2ccccc2)NC(=O)N(NC(=O)CSc2nc(-c3cccs3)nc3ccccc23)C1=O` (stereo not given), the growth is -6.98% (active).

On to `COc1cc(/C=N/Nc2ncc(-c3cc4cc5c(cc4o3)OCO5)s2)cc(OC)c1OC`, for which the growth was 66.8% (inactive). As to `COc1cc(/C=C2\C(=O)ON=C2C)cc(OC)c1OC`, the growth was 80.3% (inactive).

As for `Nc1n[nH]c2cc(F)c([C@@H]3Nc4c(F)cc5[nH]ncc5c4[C@H]4C5CCC(C5)[C@@H]34)cc12` (stereo not given in full), the growth is 36.5% (inactive).

For the compound `Cc1ccc(/C=C/c2c(C(=O)/C=C/c3ccc(Cl)cc3)c(C)nc3ccccc23)cc1`, the growth is -74.7% (active). In the case of `O=C(COc1ccc(/C=C2\Oc3ccccc3C2=O)cc1)Nc1nc2c(s1)CCCC2`, the growth was -59.9% (active). `CS(=O)c1cccc(-c2ccc3nc(N)n(-c4ccc(C(F)(F)F)cc4)c(=O)c3c2)c1` (stereo not given): the growth was 75.8% (inactive).

For `Cc1ccc(C(=O)CSc2nc(-c3ccc(Br)cc3)c(C#N)c(=O)[nH]2)cc1`, the growth is 88.5% (inactive). Take `COc1ccc2[nH]c(O)c(/C=c3/cc4c(c(-c5ccc(F)c(OC)c5)n3)=Nc3ccccc3-4)c2c1`: the growth was 74.7% (inactive). As to `COc1ccc(C2C(c3nn[nH]n3)=C(N)Oc3c2ccc2ccccc32)cc1` (stereo not given), the growth is 45.1% (inactive). With `CCCCCCCCCCCCCCCCCCOc1ccccc1CC(=O)OCCC[N+](C)(C)C` the figure was 90.1% (inactive); with `CCN(CC)Cc1cccc(C(=O)OC)c1`, 103% (inactive). With `O=C(c1ccccc1)c1c(/C=C/c2ccc(Cl)cc2)nc2ccccc2c1/C=C/c1cccs1`, the growth is 82.9% (inactive). The same measure for `CCCCn1c(=O)c2c(nc3n2CCCN3CCc2ccc(OCC(=O)NCCN(CC)CC)cc2)n(CCCC)c1=O`: 43.2% (inactive); for `O=C1N=c2cc3c(cc2=C/C1=C/c1sc(=S)n(CCc2ccc(O)cc2)c1O)OCCO3`: 71.1% (inactive).

In the case of `COc1cc(/C=C/C(=O)c2cccc(-n3cc(-c4ccccc4)[nH]c3=O)c2)ccc1O`, the growth is 36.4% (inactive). In the case of `COc1ccc(NC(=O)CSc2nc(C)c(C(C)=O)n2-c2ccc([N+](=O)[O-])cc2)cc1`, the growth is 83.6% (inactive). As for `c1ccc(-c2nc([P+](c3ccccc3)(c3ccccc3)c3ccccc3)c(N3CCOCC3)o2)cc1`, the growth was 74% (inactive).

For `CC(=O)n1c(-c2ccc(Cl)cc2)nc2c(c1=O)C(c1ccc(Cl)cc1)c1sc3c(Cl)cccc3c1O2` (stereo not given), the growth is 15.6% (inactive). The same measure for `Cc1c(C(=O)N[C@@H](Cc2ccccc2)C(=O)C(=O)NCCc2ccccc2)[nH]c2ccccc2c1=O`: 103% (inactive); for `COc1ccc(NC(=O)c2nc(-c3cc(OC)c(OC)c(OC)c3)n(-c3cccc4ccccc34)n2)cc1OC`: 6.34% (active); for `COc1ccc(-c2nc3ccc4[nH]ncc4c3c3c2CCCC3)cc1B(O)O`: 33.7% (inactive). With `CC(=O)C(C)Cc1cc2c(cc1C)C(C)(C)CCC2(C)C` (stereo not given) the figure was 101% (inactive); with `CC(C)CCC[C@@H](C)[C@H]1CC[C@H]2[C@@H](Nc3ccc(O)cc3)CCC[C@]12C`, 7.74% (active).

Regarding `O=C(Nc1ccc(Cl)cc1)Nc1ccc(Cl)c(C(F)(F)F)c1`, the growth was 18.5% (inactive).
